# The sample as a whole holds a higher share of the strongest signals than the screen did.
# Assays:
# Test in all cases: glycan array binding signal (z-score within array); higher = stronger binding
# Conditions in all cases: glycan notation: IUPAC condensed, linker removed
# Fuc(a1-2)Gal = target: Fuc(a1-2)Gal
# Outline: (§1)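 Arrays were curated from the Consortium for Functional Glycomics database, 3228 in total, and kept only where the protein sequence was available. Binding is expressed as a within-array Z-score. This score was averaged across arrays of the same protein sequence at different concentrations or buffers and across linkers, and negative values can be read as non-binding.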
# Fuc(a1-2)Gal6S(b1-4)Glc = target: Fuc(a1-2)Gal6S(b1-4)Glc
# Outline: as §1
# [1] = target: Fuc(a1-3)[Gal(b1-4)]GlcNAc(b1-2)Man(a1-6)[Gal(b1-4)GlcNAc(b1-2)Man(a1-3)]Man(b1-4)GlcNAc(b1-4)GlcNAc
# Outline: as §1
# Fuc(b1-3)GlcNAc = target: Fuc(b1-3)GlcNAc
# Outline: as §1
# Gal(a1-3)Gal(b1-3)GlcNAc = target: Gal(a1-3)Gal(b1-3)GlcNAc
# Outline: as §1
# Gal(a1-4)Gal(b1-4)GlcNAc = target: Gal(a1-4)Gal(b1-4)GlcNAc
# Outline: as §1
# [2] = target: Gal(b1-3)GlcNAc(b1-3)Gal(b1-4)GlcNAc
# Outline: as §1
# [3] = target: Gal3S(b1-3)[Fuc(a1-4)]GlcNAc
# Outline: as §1
# Gal4S(b1-4)GlcNAc = target: Gal4S(b1-4)GlcNAc
# Outline: as §1
# Gal6S(b1-4)GlcNAc6S = target: Gal6S(b1-4)GlcNAc6S
# Outline: as §1
# GalNAc(a1-3)Gal = target: GalNAc(a1-3)Gal
# Outline: as §1
# [4] = target: GalNAc(b1-3)Gal(a1-4)Gal(b1-4)GlcNAc(b1-3)Gal(b1-4)Glc
# Outline: as §1
# Glc(a1-4)Glc = target: Glc(a1-4)Glc
# Outline: as §1
# [5] = target: GlcNAc(b1-3)[GlcNAc(b1-6)]GalNAc
# Outline: as §1
# GlcNAc3Prop(b1-4)GlcNAc = target: GlcNAc3Prop(b1-4)GlcNAc
# Outline: as §1
# Kdn(a2-3)Gal(b1-3)GlcNAc = target: Kdn(a2-3)Gal(b1-3)GlcNAc
# Outline: as §1
# [6] = target: Man(a1-2)Man(a1-2)Man(a1-6)[Man(a1-3)]Man
# Outline: as §1
# Man(a1-3)[Man(a1-6)]Man = target: Man(a1-3)[Man(a1-6)]Man
# Outline: as §1
# [7] = target: Man(a1-3)[Man(a1-6)]Man(a1-6)[Man(a1-2)Man(a1-3)]Man(b1-4)GlcNAc(b1-4)GlcNAc
# Outline: as §1
# [8] = target: Man(a1-3)[Man(a1-6)]Man(a1-6)[Man(a1-3)]Man(b1-4)GlcNAc(b1-4)GlcNAc
# Outline: as §1
# Man(a1-6)Man = target: Man(a1-6)Man
# Outline: as §1
# [9] = target: Neu5Ac(a2-3)Gal(b1-3)GalNAc(b1-4)[Neu5Ac(a2-3)]Gal(b1-4)Glc
# Outline: as §1
# [10] = target: Neu5Ac(a2-3)Gal(b1-3)GlcNAc(b1-3)Gal(b1-3)GlcNAc
# Outline: as §1
# [11] = target: Neu5Ac(a2-3)Gal(b1-3)[Fuc(a1-4)]GlcNAc
# Outline: as §1
# [12] = target: Neu5Ac(a2-3)Gal(b1-3)[Neu5Ac(a2-3)Gal(b1-4)]GlcNAc
# Outline: as §1
# [13] = target: Neu5Ac(a2-3)Gal(b1-3)[Neu5Ac(a2-6)]GalNAc
# Outline: as §1
# Neu5Ac(a2-3)Gal(b1-4)Glc = target: Neu5Ac(a2-3)Gal(b1-4)Glc
# Outline: as §1
# [14] = target: Neu5Ac(a2-3)Gal(b1-4)GlcNAc(b1-2)Man(a1-3)[Neu5Ac(a2-6)Gal(b1-4)GlcNAc(b1-2)Man(a1-6)]Man(b1-4)GlcNAc(b1-4)GlcNAc
# Outline: as §1
# [15] = target: Neu5Ac(a2-3)Gal(b1-4)GlcNAc(b1-3)Gal(b1-4)[Fuc(a1-3)]GlcNAc
# Outline: as §1
# [16] = target: Neu5Ac(a2-3)Gal(b1-4)GlcNAc6S
# Outline: as §1
# [17] = target: Neu5Ac(a2-3)Gal(b1-4)[Fuc(a1-3)]GlcNAc(b1-6)[Neu5Ac(a2-3)Gal(b1-3)]GalNAc
# Outline: as §1
# [18] = target: Neu5Ac(a2-3)Gal(b1-4)[Fuc(a1-3)]GlcNAc6S
# Outline: as §1
# [19] = target: Neu5Ac(a2-3)[GalNAc(b1-4)]Gal(b1-4)Glc
# Outline: as §1
# [20] = target: Neu5Ac(a2-6)Gal(b1-4)GlcNAc(b1-2)Man(a1-6)Man(b1-4)GlcNAc(b1-4)GlcNAc
# Outline: as §1
# [21] = target: Neu5Ac(a2-6)Gal(b1-4)GlcNAc(b1-2)Man(a1-6)[Man(a1-3)]Man(b1-4)GlcNAc(b1-4)GlcNAc
# Outline: as §1
# [22] = target: Neu5Ac(a2-8)Neu5Ac(a2-3)Gal(b1-4)Glc
# Outline: as §1
# [23] = target: Neu5Ac(a2-8)Neu5Ac(a2-8)Neu5Ac(a2-3)Gal(b1-4)Glc
# Outline: as §1
# [24] = target: Neu5Ac9Ac(a2-6)Gal(b1-4)GlcNAc
# Outline: as §1
# Neu5Gc(a2-3)Gal(b1-4)Glc = target: Neu5Gc(a2-3)Gal(b1-4)Glc
# Outline: as §1
# [25] = target: Fuc(a1-2)[Gal(a1-3)]Gal(b1-4)GlcNAc
# Outline: as §1
# [26] = target: Fuc(a1-2)[Gal(a1-3)]Gal(b1-4)[Fuc(a1-3)]GlcNAc
# Outline: as §1
# Gal(a1-4)Gal(b1-4)GalNAc = target: Gal(a1-4)Gal(b1-4)GalNAc
# Outline: as §1
# Gal(b1-2)Gal = target: Gal(b1-2)Gal
# Outline: as §1
# [27] = target: Gal(b1-3)GalNAc(b1-3)Gal(a1-4)Gal(b1-4)Glc
# Outline: as §1
# Gal(b1-4)Glc6S = target: Gal(b1-4)Glc6S
# Outline: as §1
# [28] = target: GlcNAc(a1-3)Gal(b1-4)GlcNAc
# Outline: as §1
# [29] = target: GlcNAc(b1-2)Gal(b1-3)GlcNAc
# Outline: as §1
# [30] = target: GlcNAc(b1-3)[GlcNAc(b1-6)]GlcNAc
# Outline: as §1
# [31] = target: GlcNAc(b1-4)Gal(b1-4)GlcNAc
# Outline: as §1
# [32] = target: GlcNAc(b1-4)GlcNAc(b1-4)GlcNAc(b1-4)GlcNAc(b1-4)GlcNAc
# Outline: as §1
# [33] = target: Neu5Ac(a2-3)Gal(b1-3)GalNAc(b1-3)Gal(a1-4)Gal(b1-4)Glc
# Outline: as §1
# [34] = target: Neu5Ac(a2-3)Gal(b1-3)GlcNAc
# Outline: as §1
# [35] = target: Neu5Ac(a2-3)Gal6S(b1-4)[Fuc(a1-3)]GlcNAc
# Outline: as §1
# Neu5Ac(a2-6)GalNAc = target: Neu5Ac(a2-6)GalNAc
# Outline: as §1
# [36] = target: Neu5Gc(a2-3)Gal(b1-3)[Fuc(a1-4)]GlcNAc
# Outline: as §1
binder,measurement,setting,value
"Spy0252 (Streptococcus pyogenes), Q9A1I9_STRP1 (protein) MNMKKLASLAMLGASVLGLAACGGKSQKEAGASKSDTAKTEITWWAFPVFTQEKAEDGVGTYEKKLIAAFEKANPEIKVKLETIDFTSGPEKITTAIEAGTAPDVLFDAPGRIIQYGKNGKLADLNDLFTEEFTKDVNNDKLIQASKAGDTAYMYPISSAPFYMALNKKMLKDAGVLDLVKEGWTTDDFEKVLKALKDKGYNPGSFFANGQGGDQGPRAFFANLYSSHITDDKVTKYTTDDANSIKAMTKISNWIKDGLMMNGSQYDGSADIQNFANGQTSFTILWAPAQPGIQAKLLEASKVDYLEIPFPSDDGKPELEYLVNGFAVFNNKDEQKVAASKTFIQFIADDKEWGPKNVVRTGAFPVRTSYGDLYKDKRMEKIAEWTKFYSPYYNTIDGFAEMRTLWFPMVQAVSNGDEKPEDALKAFTEKANKTIKKTQ",glycan array binding signal (z-score),Fuc(a1-2)Gal,-0.143
same,glycan array binding signal (z-score),Fuc(a1-2)Gal6S(b1-4)Glc,-0.255
same,glycan array binding signal (z-score),[1],-0.236
same,glycan array binding signal (z-score),Fuc(b1-3)GlcNAc,-0.263
same,glycan array binding signal (z-score),Gal(a1-3)Gal(b1-3)GlcNAc,-0.267
same,glycan array binding signal (z-score),Gal(a1-4)Gal(b1-4)GlcNAc,-0.203
same,glycan array binding signal (z-score),[2],-0.267
same,glycan array binding signal (z-score),[3],-0.259
same,glycan array binding signal (z-score),Gal4S(b1-4)GlcNAc,-0.249
same,glycan array binding signal (z-score),Gal6S(b1-4)GlcNAc6S,-0.268
same,glycan array binding signal (z-score),GalNAc(a1-3)Gal,-0.212
same,glycan array binding signal (z-score),[4],5.38
same,glycan array binding signal (z-score),Glc(a1-4)Glc,0.228
same,glycan array binding signal (z-score),[5],-0.259
same,glycan array binding signal (z-score),GlcNAc3Prop(b1-4)GlcNAc,0.218
same,glycan array binding signal (z-score),Kdn(a2-3)Gal(b1-3)GlcNAc,-0.248
same,glycan array binding signal (z-score),[6],-0.258
same,glycan array binding signal (z-score),Man(a1-3)[Man(a1-6)]Man,-0.267
same,glycan array binding signal (z-score),[7],-0.273
same,glycan array binding signal (z-score),[8],-0.271
same,glycan array binding signal (z-score),Man(a1-6)Man,-0.283
same,glycan array binding signal (z-score),[9],-0.256
same,glycan array binding signal (z-score),[10],-0.195
same,glycan array binding signal (z-score),[11],-0.279
same,glycan array binding signal (z-score),[12],-0.223
same,glycan array binding signal (z-score),[13],-0.085
same,glycan array binding signal (z-score),Neu5Ac(a2-3)Gal(b1-4)Glc,5.54
same,glycan array binding signal (z-score),[14],-0.259
same,glycan array binding signal (z-score),[15],6.21
same,glycan array binding signal (z-score),[16],-0.268
same,glycan array binding signal (z-score),[17],-0.157
same,glycan array binding signal (z-score),[18],-0.278
same,glycan array binding signal (z-score),[19],-0.266
same,glycan array binding signal (z-score),[20],-0.277
same,glycan array binding signal (z-score),[21],-0.26
same,glycan array binding signal (z-score),[22],7.23
same,glycan array binding signal (z-score),[23],7.09
same,glycan array binding signal (z-score),[24],-0.248
same,glycan array binding signal (z-score),Neu5Gc(a2-3)Gal(b1-4)Glc,5.2
CVNH3T (Magnaporthe grisea) (protein) GSHIGPYGNYAGNFSGSSRDICLDGARLRAECRRGDGGYSTSVIDLNRYLSNDNGHFRWVSGGGGGGGTATVTVQQGDTLRDIGRRFDCDFHEIARRNNIQNEDLIYPGQVLQVPTKGGSGGGAGNFWDSARDVRLVDGGKVLEAELRYSGGWNRSRIYLDEHIGNRNGELIHC,glycan array binding signal (z-score),Fuc(a1-2)Gal,-0.223
same,glycan array binding signal (z-score),[25],-0.23
same,glycan array binding signal (z-score),[26],-0.226
same,glycan array binding signal (z-score),Gal(a1-4)Gal(b1-4)GalNAc,5.47
same,glycan array binding signal (z-score),Gal(b1-2)Gal,-0.185
same,glycan array binding signal (z-score),[27],6.38
same,glycan array binding signal (z-score),Gal(b1-4)Glc6S,-0.229
same,glycan array binding signal (z-score),[28],-0.239
same,glycan array binding signal (z-score),[29],-0.233
same,glycan array binding signal (z-score),[30],-0.222
same,glycan array binding signal (z-score),[31],-0.22
same,glycan array binding signal (z-score),[32],5.39
same,glycan array binding signal (z-score),[8],-0.23
same,glycan array binding signal (z-score),[33],6.23
same,glycan array binding signal (z-score),[34],-0.152
same,glycan array binding signal (z-score),[35],-0.226
same,glycan array binding signal (z-score),Neu5Ac(a2-6)GalNAc,-0.209
same,glycan array binding signal (z-score),[36],-0.175
